# Reference: ChEMBL document CHEMBL3433997, “St. Jude Leishmania screening dataset” (2016)
# How the values were obtained:
# Assay type in all cases: functional
# [1] = target: Solute carrier family 2, facilitated glucose transporter member 1 (Homo sapiens) (UniProt P11166); test: ST_JUDE_LEISH: Cytotoxicity at 2uM final concentration against transgenic Leishmania Mexicana promastigotes LmGLUT1 that are glucose transport deficient and complemented with the human glucose transporter GLUT1. Activity is measured by DNA content using SYBR green in vitro
# [2] = target: Hexose transporter 1 (Plasmodium falciparum) (UniProt O97467); test: ST_JUDE_LEISH: Cytotoxicity at 2uM final concentration against transgenic Leishmania Mexicana promastigotes LmPfHT that are glucose transport deficient and complemented with the Plasmodium falciparum hexose transporter. Activity is measured by DNA content using SYBR green in vitro
# [3] = target: Glucose transporter (Leishmania mexicana) (UniProt O61059); test: ST_JUDE_LEISH: Cytotoxicity at 2uM final concentration against transgenic Leishmania Mexicana promastigotes LmGT2 that are glucose transport deficient and complemented with the L. Mexicana glucose transporter 2. Activity is measured by DNA content using SYBR green in vitro
# Sequence of Solute carrier family 2, facilitated glucose transporter member 1 (Homo sapiens) (P11166 whole entry): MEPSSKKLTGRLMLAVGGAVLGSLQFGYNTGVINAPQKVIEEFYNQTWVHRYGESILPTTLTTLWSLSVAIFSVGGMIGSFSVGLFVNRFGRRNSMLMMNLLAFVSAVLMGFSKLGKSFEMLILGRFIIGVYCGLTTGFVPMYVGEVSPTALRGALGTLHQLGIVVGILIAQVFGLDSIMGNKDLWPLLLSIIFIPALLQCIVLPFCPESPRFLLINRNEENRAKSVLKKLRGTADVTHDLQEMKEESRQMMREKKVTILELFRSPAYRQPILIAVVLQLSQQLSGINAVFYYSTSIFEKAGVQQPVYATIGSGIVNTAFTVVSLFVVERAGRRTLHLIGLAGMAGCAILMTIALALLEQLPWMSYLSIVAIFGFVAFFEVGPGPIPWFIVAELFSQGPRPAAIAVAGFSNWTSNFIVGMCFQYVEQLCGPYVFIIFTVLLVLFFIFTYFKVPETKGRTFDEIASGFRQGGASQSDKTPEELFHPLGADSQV
SMILES,inhibition [1] [%],inhibition [2] [%],inhibition [3] [%]
COc1ccc2nccc(NCC3(O)CCN(CCc4ccc5c(c4)OCCO5)CC3)c2n1,4.99,4.58,0.15
c1ccc2c(NCCOCCNc3c4ccccc4nc4ccccc34)c3ccccc3nc2c1,1.61,2.67,3.48
CCOc1ncccc1CN1CCC(N2CCc3cc(NC(=O)c4ccco4)ccc32)C1 (stereo unspecified),0.43,-0.71,1.65
CC(c1cccc(S(=O)(=O)NCc2ccc(Cl)cc2Cl)c1)N1CCC(N2CCCCC2)CC1 (stereo unspecified),8.44,4.33,3.71
COc1ccc2ncc(C#N)c(CCN3C[C@H](CNCc4ccccc4)[C@H](O)C3)c2n1,3.18,3.76,2.91
CC1CN(c2cnn(C/C=C/c3ccc(NC(=O)c4ccc(Cl)cc4)cc3)c(=O)c2Cl)CC(C)N1 (stereo unspecified),-0.22,-0.3,-1.49
CC(C)CC(=O)N(Cc1ccc(-c2ccc(CNC3Cc4ccccc4C3)cc2)cc1)C1CCNCC1,8.37,5.79,10.6
COc1ccc2ncc(F)c(CCN3CC(O)C(CNCc4ccc5c(n4)NC(=O)CS5)C3)c2c1 (stereo unspecified),1.08,1.93,2.84
Cc1nc2ccc3ccc(CNc4ccc5c(c4)CN([C@H](CCC(=O)O)C(=O)O)C5=O)cc3c2c(=O)[nH]1,3.36,2.42,10
O=C(Nc1ccc(CN2CCN(S(=O)(=O)c3cccc(Cl)c3)CC2)cc1)c1cccs1,3.93,2.08,1.17
CN(C)CCN(C)Cc1ccc(-c2cccc(NC(=O)c3ccc(Cl)cc3)c2)cc1,4.75,2.96,1.03
CS(=O)(=O)c1ccc(-c2cncc(Nc3cccc([N+](=O)[O-])c3)c2)cc1,7.42,7,6.3
CN1CCN(c2cc3c(cc2Cl)CCN3C(=O)Cc2ccc(Cl)c(NC(=O)Nc3cccc([N+](=O)[O-])c3)c2)CC1,-0.26,-1.82,1.55
Nc1nc(Nc2cccc(O)c2)nc2ccccc12,6.67,9.29,1.22
O=C(N[C@@H](Cc1ccccc1)[C@H](O)CNCCC(F)(F)F)c1cccc(OCC2CC2)c1,-0.59,-0.22,0.56
CCOc1cc(C(=O)N[C@@H](Cc2ccccc2)[C@H](O)CNCc2cc(OC)cc(OC)c2)cc(N2CCCCS2(=O)=O)c1,0.3,-0.68,-1.52

SMILES,inhibition [1] [%],inhibition [2] [%],inhibition [3] [%]
Cc1cccc2nc(-c3ccc(-c4cccc(NC(=O)COc5ccccc5C(N)=O)c4)s3)[nH]c12,9.69,9.14,6.9
O=C(Nc1cccc(C2=NCCCN2)c1)Nc1cccc(C2=NCCCN2)c1,2.31,1.94,0.46
Cc1nc2cc(/C=C/C(=O)NC3CCC(CCN4CCc5ccc(C#N)cc5CC4)CC3)ccc2[nH]1 (stereo unspecified),3.09,2.24,3.19
COc1ccc(CNCCc2cccs2)cc1-c1ccc(OC)c(S(=O)(=O)NCCN2CCCC2)c1,3.2,1.85,3.49
O=C(NCCCCN1CCC(c2ccc(-c3ccco3)cc2)CC1)c1ccc(NC(=O)c2ccc(Cl)cc2)cc1,2.25,2.49,-0.22
O=C(Nc1cccc(F)c1)c1ccc(C(=O)NC2CCN(CC3CCCCC3)C2)cc1 (stereo unspecified),11.1,9.73,8.76
Cn1nc(-c2ccc(NC(=O)Nc3ccc4ccccc4c3)c(F)c2)c2cnc(NCCN3CCOCC3)nc21,5.52,4.79,1.17
C[C@H]1CN(Cc2cccc(-c3cc(CNC(=O)c4cccc(CN5CCN(C/C=C/c6ccccc6)CC5)c4)ccc3F)c2)CCN1,11.6,10.6,12.7
Clc1ccc(CNc2nc(NCCc3c[nH]cn3)nc(NC3CCCCC3)n2)cc1,0.15,-1.21,-0.72
O=C(/C=C/c1ccc(Cl)c(Cl)c1)NCCCCCN1CCC(C(=O)Nc2ccc(Cl)c(Cl)c2)CC1,3,2.54,2.34
COc1ccc(C=Cc2cc(=N)c3ccccc3[nH]2)cc1,3.18,2.77,0.89
C=CCC(CC=C)N1C(=O)C(c2ccccc2)(c2ccccc2)N=C1N,0.75,-0.83,0.62
COc1ccc2cc(CNCCCCCCNCc3ccc4cc(OC)ccc4c3)ccc2c1,107,107,103
Cc1nc(NCCCn2ccnc2)cc(-c2cncc(-c3ccc(OC(F)(F)F)cc3)c2)n1,5.43,5.92,3.04
NC1=NC2(CCCC2)C(c2ccc(Cl)c(Cl)c2)C(N)=N1 (stereo unspecified),2.63,3.21,4.7
Nc1c2c(nc3ccc(NC(=O)CCCCCCc4ccccc4)cc13)CCCC2,-2.4,-2.24,-3.57
